# Experimental data published in PubChem BioAssay AID493210 (National Center for Advancing Translational Sciences (NCATS), 2011).
# The other results are listed elsewhere or left out. The source made the active and inactive calls. The call rests on the fitted dose curve.
# Target: Aldehyde dehydrogenase 1A1 (Homo sapiens) (UniProt P00352)
# Assay: Inhibitors of Aldehyde Dehydrogenase 1 (ALDH1A1): Followup Confirmation and Counterscreen
# Conditions: purified ALDH1A1, NADH fluorescence, propionaldehyde/NAD+
# Source text: Aldehyde dehydrogenase 1 (ALDH1A1) catalyzes the NAD+ dependent oxidation of a variety of endogenous and exogenous aldehydes to the corresponding carboxylic acids. The enzyme is the critical step in the metabolic activation of retinoic acid, which plays essential roles as nuclear receptor ligand. […] See [1] through for more information on ALDH1A1. Inhibition of ALDH1A1 activity was screened by utilizing propionaldehyde as an electron donor and NAD+ as an electron acceptor/cofactor. An increase in the fluorescence intensity due to conversion of NAD+ to NADH was used to measure the enzyme activity. See [5] for screening methodology used. References: [1] Manzer R, Qamar L, Estey T, Pappa A, Petersen DR, Vasiliou V. Molecular cloning and baculovirus expression of the rabbit corneal aldehyde dehydrogenase (ALDH1A1) cDNA. DNA Cell Biol. 2003 May;22(5):329-38. […] Quantitative high-throughput screening: a titration-based approach that efficiently identifies biological activities in large chemical libraries. […]
# Buffer: 100 mM Hepes pH 7.5, 0.01% Tween 20. […] The plates were immediately transferred to and read twice on ViewLux High-throughput CCD imager (Perkin-Elmer) 20 minutes apart using 360 nm excitation and 450 nm emission fluorescence protocol. The fluorescence intensity difference between the second and the first time points was used to compute reaction progress.
# Chain of Aldehyde dehydrogenase 1A1 (Homo sapiens) (P00352 whole entry, looked up): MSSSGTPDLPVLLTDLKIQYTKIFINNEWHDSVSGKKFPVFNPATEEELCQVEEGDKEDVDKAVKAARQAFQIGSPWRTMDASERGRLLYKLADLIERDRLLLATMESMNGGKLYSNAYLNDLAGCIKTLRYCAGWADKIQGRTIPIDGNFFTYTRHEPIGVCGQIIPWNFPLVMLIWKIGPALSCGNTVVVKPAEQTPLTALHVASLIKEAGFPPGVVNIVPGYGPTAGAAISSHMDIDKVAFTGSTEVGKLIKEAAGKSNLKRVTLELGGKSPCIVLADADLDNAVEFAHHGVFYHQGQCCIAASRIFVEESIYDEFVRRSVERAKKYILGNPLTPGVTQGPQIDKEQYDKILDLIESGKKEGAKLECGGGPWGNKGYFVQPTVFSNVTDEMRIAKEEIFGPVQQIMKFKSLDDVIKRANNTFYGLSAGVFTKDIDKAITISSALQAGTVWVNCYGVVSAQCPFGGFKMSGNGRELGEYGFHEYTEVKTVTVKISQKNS
smiles,measurement,value
C[C@]12CC[C@@H]3C(=CCc4cc(O)ccc43)[C@@H]1CCC2=O,Potency,501 nM (active)
